{"source": "PubChem BioAssay AID1950", "about": "(The Scripps Research Institute Molecular Screening Center, 2009)", "note": "About 1,000 (0.33%) of roughly 300,000 compounds were called active. No stated cut-off is given here; in the data, active means inhibition above about 28%; inactive means the rest. The entries come from a sample that favours actives as a whole."}
{"system": "EBNA-1 (Epstein-Barr virus nuclear antigen 1), Human herpesvirus 4", "test": "blockers of EBV EBNA-1 binding to DNA – biochemical, fluorescence polarization, primary screen (AID 1950)", "conditions": "EBNA-1 DNA binding, at 14.8 µM, hits give high values"}
{"compound": "Cc1cccc(N(CC(=O)Nc2ccc(-c3nc4ccc(C)cc4s3)cc2)S(C)(=O)=O)c1", "inhibition": "46.6% (active)"}
{"compound": "Cc1cc2oc(=O)cc(CN(C)Cc3ccc(OC(F)F)cc3)c2cc1Cl", "inhibition": "2.59% (inactive)"}
{"compound": "COC(=O)CSc1nc(C)c2ccc(OC)cc2n1", "inhibition": "78.5% (active)"}
{"compound": "CCN(CC(=O)Nc1c(F)cccc1F)C(=O)CN1c2cccc3cccc(c23)S1(=O)=O", "inhibition": "-4.49% (inactive)"}
{"compound": "CC(=O)NC(CC(=O)Nc1nc(-c2ccccc2)c(C(C)=O)s1)c1ccccc1", "note": "(centres undefined)", "inhibition": "6.2% (inactive)"}
{"compound": "CC(=O)N(C)c1ccc(NC(=O)C(F)(F)F)cc1", "inhibition": "-11.5% (inactive)"}
{"compound": "O=C(Nc1cccc(NC(=O)c2cccc(F)c2)c1)c1ccccc1", "inhibition": "-2.13% (inactive)"}
{"compound": "O=C(OCC1OC(Oc2ccc(O)cc2)C(O)C(O)C1O)c1ccccc1", "note": "(centres undefined)", "inhibition": "-9.05% (inactive)"}
{"compound": "CC(C)CNC(=O)C(=O)Nc1ccc(N(C)C)cc1", "inhibition": "-3.03% (inactive)"}
{"compound": "Cc1cc(Nc2ccc(Br)cc2)nc2ccccc12", "inhibition": "-8.6% (inactive)"}
{"compound": "COc1ccc(C23NCCN2C(=O)c2ccccc23)cc1", "note": "(centres undefined)", "inhibition": "-4.33% (inactive)"}
{"compound": "COc1ccc(C(C(=O)NCc2ccccc2)N(Cc2cccs2)C(=O)c2cnccn2)cc1", "note": "(centres undefined)", "inhibition": "4.32% (inactive)"}
{"compound": "O=C(CCS(=O)(=O)c1ccccc1)NC1CCCC1", "inhibition": "-3.67% (inactive)"}
{"compound": "Cc1cccc(C(=O)Nc2ccc3c(c2)C(=O)N(CC(C)C)C3=O)c1", "inhibition": "-2.99% (inactive)"}
{"compound": "COc1ccc(NC(=O)NCc2ccc3c(c2)OCO3)c(OC)c1", "inhibition": "71.6% (active)"}
{"compound": "Cn1c(-c2ccc(F)cc2)cnc1SCC(=O)NCc1ccco1", "inhibition": "3.48% (inactive)"}
{"compound": "COC(=O)c1ccc(CSc2nc3ccccc3c(=O)n2-c2cccc(OC)c2)o1", "inhibition": "-0.73% (inactive)"}
{"compound": "Cc1ccc(C(=O)NNC(=O)c2cc3cc4ccccc4nc3s2)cc1", "inhibition": "66.7% (active)"}
{"compound": "COc1cccc(N2CC(NS(=O)(=O)c3cccs3)CC2=O)c1", "note": "(centres undefined)", "inhibition": "-3.98% (inactive)"}
{"compound": "CCOc1cccc(SCc2noc(C(=O)NC(C)C)c2C(=O)O)c1", "inhibition": "29.7% (active)"}
{"compound": "Cc1nonc1NC(=O)c1oc2ccccc2c1C", "inhibition": "1.17% (inactive)"}
{"compound": "Cc1ccc(C(=O)NNC(=O)c2cccs2)cc1", "inhibition": "-0.94% (inactive)"}
{"compound": "COc1ccc(C(=O)OCC(=O)c2ccc(Cl)s2)c(OC)c1OC", "inhibition": "-6.57% (inactive)"}
{"compound": "Cc1[nH]n(C(N)=S)c(=O)c1N=Nc1ccc(Cl)cc1Cl", "inhibition": "27.7% (active)"}
{"compound": "CCOCCCN(C)C1CCN(C(=O)c2oc3ccccc3c2NC(=O)Cc2cccc([N+](=O)[O-])c2)CC1", "inhibition": "-6.1% (inactive)"}
{"compound": "COc1cccc(CNn2cn[nH]c2=S)c1OCc1ccccc1", "inhibition": "7.14% (inactive)"}
{"compound": "N=c1n(Cc2ccc(Cl)cc2)c2ccccc2n1CC(O)c1ccco1", "note": "(centres undefined)", "inhibition": "-2.62% (inactive)"}
{"compound": "CC(=O)CC[C@@H](C)O[C@@H]1OC(C)[C@H](O)CC1O", "note": "(some centres undefined)", "inhibition": "4.39% (inactive)"}
{"compound": "CCOC(=O)C1=C(C)Nc2nc3ccccc3n2C1c1cccs1", "note": "(centres undefined)", "inhibition": "3.55% (inactive)"}
{"compound": "NC(=O)Cn1nc([N+](=O)[O-])nc1Oc1ccc(Br)cc1", "inhibition": "4.94% (inactive)"}
{"compound": "Oc1cccc2ccc(/C=C/c3ccc(Br)s3)nc12", "inhibition": "7.77% (inactive)"}
{"compound": "COc1ccc([N+](=O)[O-])cc1NCC(=O)c1ccc(C)cc1", "inhibition": "5.63% (inactive)"}
{"compound": "COc1ccc(CCNC(=S)N2CCN(S(=O)(=O)c3ccc(Cl)cc3)CC2)cc1", "inhibition": "7.36% (inactive)"}
{"compound": "CCN(CC)CCN1C(=O)C2C(C(=O)Nc3ccc(Br)cc3)C3C=CC2(O3)C1C(=O)NC1CCCCC1", "note": "(centres undefined)", "inhibition": "5.67% (inactive)"}
{"compound": "O=C(OCC1O[C@@H](OC(=O)c2cc(O)c(O)c(O)c2)[C@@H](OC(=O)c2cc(O)c(O)c(O)c2)[C@@H](OC(=O)c2cc(O)c(O)c(O)c2)[C@@H]1OC(=O)c1cc(O)c(O)c(O)c1)c1cc(O)c(O)c(O)c1", "note": "(some centres undefined)", "inhibition": "36.5% (active)"}
{"compound": "CC(C)C[C@H]1CN=C(Nc2ccccc2)N1CC1CCCCC1", "inhibition": "0.22% (inactive)"}
{"compound": "O=C(NC1CCCC1)C(c1ccccn1)N(C(=O)c1csnn1)C1CCCC1", "note": "(centres undefined)", "inhibition": "2.45% (inactive)"}
{"compound": "CC1CCCN(S(=O)(=O)c2ccc(-c3ccc(=O)[nH]n3)o2)C1", "note": "(centres undefined)", "inhibition": "-20.5% (inactive)"}
{"compound": "C=CCN(C(=O)Nc1ccc2oc(C)nc2c1)c1ccccc1", "inhibition": "14.4% (inactive)"}
{"compound": "CC(C)NC(=O)NC(=O)COC(=O)c1ccc(NC(=O)CC#N)cc1", "inhibition": "8.39% (inactive)"}
{"compound": "CCCn1c2ccccc2c2cnn(CC(=O)NCCCN3CCCCC3CC)c(=O)c21", "note": "(centres undefined)", "inhibition": "-11.4% (inactive)"}
{"compound": "CCOc1ccc(C(C(=O)NCCOC)N(CCOC)C(=O)CCC(=O)Nc2ccccn2)cc1", "note": "(centres undefined)", "inhibition": "-5.61% (inactive)"}
{"compound": "CCc1ccccc1NC(=O)c1ccc2snnc2c1", "inhibition": "-10.4% (inactive)"}
{"compound": "CSc1nnc(SCc2nc3sc(C(=O)O)c(C)c3c(=O)[nH]2)s1", "inhibition": "4.86% (inactive)"}
{"compound": "Cc1ccc(-c2nn(-c3ccccc3)cc2/C=C2\\SC(=S)N(CCCCCC(=O)O)C2=O)o1", "inhibition": "29.3% (active)"}
{"compound": "C=CCNC(=S)/N=c1/ccccn1Cc1ccccc1", "inhibition": "3.92% (inactive)"}
{"compound": "CSCCC(NS(=O)(=O)c1ccc2c(c1)oc(=O)n2C)C(=O)NCc1ccccc1", "note": "(centres undefined)", "inhibition": "1.42% (inactive)"}
{"compound": "COc1ccc(CCNC(=O)C2CCCN(S(=O)(=O)c3ccc(OC)cc3)C2)cc1", "note": "(centres undefined)", "inhibition": "5.18% (inactive)"}
{"compound": "COc1ccc(C(C[N+](=O)[O-])n2nc(C)cc2C)cc1", "note": "(centres undefined)", "inhibition": "11% (inactive)"}
{"compound": "CC(=O)n1cc([C@@H]2C=C(C(=O)N3CCN(Cc4ccc5c(c4)OCO5)CC3)O[C@H](OCc3ccc(CO)cc3)C2)c2ccccc21", "inhibition": "-9.33% (inactive)"}
{"compound": "NC(=O)c1ccc(NC(=O)COC(=O)c2ccc([N+](=O)[O-])cc2)cc1", "inhibition": "7.68% (inactive)"}
{"compound": "O=C(COc1ccc(/C=N/NC(=O)c2ccc(O)cc2)cc1)Nc1ccc([N+](=O)[O-])cc1", "inhibition": "52.6% (active)"}
{"compound": "COc1ccc(S(=O)(=O)NC(C)C(=O)N2CCCCCC2)cc1", "note": "(centres undefined)", "inhibition": "2.58% (inactive)"}
{"compound": "CC(=O)c1cc(-c2ccccc2)[nH]c1N1CCCC1", "inhibition": "-8.66% (inactive)"}
{"compound": "Cc1nc2ccc(S(=O)(=O)N(C)CC(=O)NC(C)c3ccccc3)cc2s1", "note": "(centres undefined)", "inhibition": "-7.08% (inactive)"}
{"compound": "COc1ccc(CCn2c(NCCCN3CCOCC3)nc3c2c(=O)[nH]c(=O)n3C)cc1", "inhibition": "5.1% (inactive)"}
{"compound": "Cc1ccccc1NC(=O)C(C)OC(=O)CCC(=O)N(CC(C)C)c1c(N)n(CC(C)C)c(=O)[nH]c1=O", "note": "(centres undefined)", "inhibition": "-7.69% (inactive)"}
{"compound": "CN(C)c1ccc(N/C=C/C(=O)C(F)(F)F)cc1", "inhibition": "173% (active)"}
{"compound": "CCOc1ccc(S(=O)(=O)N2CCN=C2Cc2ccccc2)cc1C", "inhibition": "4.47% (inactive)"}
{"compound": "Cc1cccc(NC(=O)Cn2c(=O)n(Cc3ccccc3)c(=O)c3c(C)c(C)sc32)c1", "inhibition": "79.6% (active)"}
{"compound": "Nc1cc(N)nc(SCc2cccc(F)c2)n1", "inhibition": "-19.7% (inactive)"}
{"compound": "CCCn1nnnc1NCc1ccc(CC)cc1", "inhibition": "10.3% (inactive)"}
{"compound": "CCC(=O)c1ccc(OC(=O)/C=C/c2cc(OC)c(OC)c(OC)c2)cc1", "inhibition": "6.75% (inactive)"}
{"compound": "O=C(NCc1ccccc1)C1=C[C@@H](c2ccccc2)C[C@@H](OCCCCO)O1", "inhibition": "-2.36% (inactive)"}
{"compound": "CCN(CC)c1ccc2cc(C(N)=O)/c(=N\\NC(=O)c3ccncc3)oc2c1", "inhibition": "9.01% (inactive)"}
{"compound": "Cc1ccc(O)c(-c2cc(C(=O)Nc3c(C)n(C)n(-c4ccccc4)c3=O)[nH]n2)c1", "inhibition": "8.89% (inactive)"}
{"compound": "O=C1CC(Cc2ccc(Cl)cc2)C(=O)N1c1cc(Cl)ccn1", "note": "(centres undefined)", "inhibition": "-3.65% (inactive)"}
{"compound": "COc1ccc(NC(=O)C2C3CCC(O3)C2C(=O)O)cc1OC", "note": "(centres undefined)", "inhibition": "5.36% (inactive)"}
{"compound": "COc1ccc(C(=O)Nc2cccc(NC(=O)c3ccc(OC)cc3OC)n2)c(OC)c1", "inhibition": "64.7% (active)"}
{"compound": "Oc1ccccc1CNc1ncc(Br)cc1Br", "inhibition": "-8.83% (inactive)"}
{"compound": "COc1cc(Nc2nc3ccc(Cl)cc3n3cnnc23)cc(OC)c1OC", "inhibition": "2.08% (inactive)"}
{"compound": "CCCS(=O)(=O)Nc1ccc(-c2cn3c(n2)SCC3)cc1", "inhibition": "-2.75% (inactive)"}
{"compound": "CN(C)S(=O)(=O)c1cccc(-c2nn(-c3ccccc3)cc2/C=C2\\SC(=S)N(CC(=O)O)C2=O)c1", "inhibition": "1.09% (inactive)"}
{"compound": "CC(=O)N1CC(C)c2scc(C)[n+]2-c2ccccc21", "note": "(centres undefined)", "inhibition": "0.91% (inactive)"}
{"compound": "Cc1ccccc1CCN(CC(=O)NC1CCCCC1)C(=O)c1csnn1", "inhibition": "3.08% (inactive)"}
{"compound": "COc1cc(OC)c(C(=O)NCc2ccc3c(c2)OCO3)cc1OC", "inhibition": "-7.83% (inactive)"}
{"compound": "COc1ccc(CCNC(=S)N2CCN(S(=O)(=O)c3ccc(F)cc3)CC2)cc1", "inhibition": "34.3% (active)"}
{"compound": "COc1ccc(CNc2nc3c(c(=O)[nH]c(=O)n3C)n2Cc2ccccc2)cc1", "inhibition": "28.1% (active)"}
{"compound": "N#Cc1c(NC(=O)CCCl)sc2c1CCCCC2", "inhibition": "-14.9% (inactive)"}
{"compound": "O=[N+]([O-])c1cccc(S(=O)(=O)N2CCCCCC2)c1", "inhibition": "1.71% (inactive)"}
{"compound": "CCC1CCCCN1C(=O)CSc1nc2c(c(=O)n1C)SC(C)C2", "note": "(centres undefined)", "inhibition": "-3.4% (inactive)"}
{"compound": "CCc1nccn1S(=O)(=O)c1cccc([N+](=O)[O-])c1", "inhibition": "31.4% (active)"}
{"compound": "COc1ccc(S(=O)(=O)N2CCCCCC2)cc1C(=O)OCC(=O)Nc1cc(C)on1", "inhibition": "-10.6% (inactive)"}
{"compound": "CCc1c(C)nc2ncnn2c1N1CCC(C(=O)NCc2ccc3c(c2)OCO3)CC1", "inhibition": "7.74% (inactive)"}
{"compound": "CCOc1cc(C2C(C(=O)OC)=CN(C3CCCC3)C=C2C(=O)OC)cc(Br)c1O", "inhibition": "11.7% (inactive)"}
{"compound": "CCCCNC(=O)CSc1nc2ccc(NC(=O)CSc3nnc(N)s3)cc2s1", "inhibition": "6.23% (inactive)"}
{"compound": "Cc1cccc(-n2c(=O)c3c(C)c(C)sc3n(CC(N)=O)c2=O)c1", "inhibition": "-0.9% (inactive)"}
{"compound": "Cc1ccc(NC(=O)CN(C)C(=O)Cn2nnc(-c3ccccc3)n2)cc1", "inhibition": "-4.13% (inactive)"}
{"compound": "O=C(N/N=C/c1sc(N2CCCCC2)nc1-c1cccs1)c1cccnc1", "inhibition": "-5.56% (inactive)"}
{"compound": "CCCCCCCCCCCCC(NC(C)=O)(C(=O)OCC)C(=O)OCC", "inhibition": "-7.56% (inactive)"}
{"compound": "Cc1ccc(OCCC(=O)OCC(=O)N2c3ccccc3NC(=O)C2(C)C)cc1", "inhibition": "-1.98% (inactive)"}
{"compound": "COc1cccc(NC(=O)CCNS(=O)(=O)c2ccc3c(c2)oc(=O)n3C)c1", "inhibition": "-10.5% (inactive)"}
{"compound": "COc1ccc(-c2ccc(Nc3ccc(S(=O)(=O)N4CCCC4)cc3)nn2)cc1OC", "inhibition": "61.7% (active)"}
{"compound": "Cc1cccc(C(=O)OCC(=O)Nc2sc3c(c2C#N)CCC3)c1", "inhibition": "3.25% (inactive)"}
